Targets with a hit are over-represented here; the source holds about 8,800 in all. About 0.5% of all pairs of compound and target were hits. Values without a mark were called inactive.
What was measured:
Test in all cases: log2 fold change, soluble protein after heating vs DMSO (PISA); higher = thermal stabilisation; K562 lysate, 10 uM; active = over 0.2 and 3.5 SD of the protein, either way, in both replicates (recomputed)
erlotinib = compound: C#Cc1cccc(Nc2ncnc3cc(OCCOC)c(OCCOC)cc23)c1 [erlotinib]
Outline: (§1)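 Log-two fold change in thermal stability relative to solvent controls is reported from duplicates. For each sample, crude K562 extract from dounce-homogenised pellets in PBS pH 7.4 with 1 mM MgCl2, at 1 mg/mL protein, was treated with 10 μM compound for 30 min. Aliquots heated for 3 min across 48°C-58°C were pooled, brought to 0.5% NP-40 at 4°C and cleared at 21,000xg for 90 min. The supernatant was quantified by TMTpro 16plex LC-MS/MS with channel sums equalised.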

[1] = compound: C/C(=N\NC(=O)C1=CC(=CC=C1)S(=O)(=O)N2CCOCC2)/C3=C(C=CC(=C3)Cl)O
Outline: as §1

[2] = compound: C1=CC(=CC=C1C2=NC3=C(N2)C=C(C=C3)C(=O)N)OC4=CC=C(C=C4)Cl
Outline: as §1

[3] = compound: C1=CC2=C(C=CC(=C2)/C=C\3/C(=O)NC(=NCC4=CC=CS4)S3)N=C1
Outline: as §1

[4] = compound: C1=CC2=NC=CN=C2C=C1/C=C/3\C(=O)NC(=O)S3
Outline: as §1

[5] = compound: C1=CC=C(C=C1)C2=NC(=C(N2)C3=CC=NC=C3)C4=CC(=C(C=C4)Cl)O
Outline: as §1

[6] = compound: C1=CC=C2C(=C1)C3=NNC4=CC=CC(=C43)C2=O
Outline: as §1

[7] = compound: C1CCN(C1)C(=O)NC2=CC=CC(=C2)NC3=NC=C(C(=N3)NCCC4=CN=CN4)Br
Outline: as §1

[8] = compound: C1CN(CCC1(CC2=CC=C(C=C2)Cl)N)C3=NC=NC4=C3C=CN4
Outline: as §1

IRAK-1-4 Inhibitor I = compound: C1COCCN1CCN2C3=CC=CC=C3N=C2NC(=O)C4=CC(=CC=C4)[N+](=O)[O-] [IRAK-1-4 Inhibitor I]
Outline: as §1

Chain of UniProt Q96SN8 (Q96SN8 whole entry, looked up): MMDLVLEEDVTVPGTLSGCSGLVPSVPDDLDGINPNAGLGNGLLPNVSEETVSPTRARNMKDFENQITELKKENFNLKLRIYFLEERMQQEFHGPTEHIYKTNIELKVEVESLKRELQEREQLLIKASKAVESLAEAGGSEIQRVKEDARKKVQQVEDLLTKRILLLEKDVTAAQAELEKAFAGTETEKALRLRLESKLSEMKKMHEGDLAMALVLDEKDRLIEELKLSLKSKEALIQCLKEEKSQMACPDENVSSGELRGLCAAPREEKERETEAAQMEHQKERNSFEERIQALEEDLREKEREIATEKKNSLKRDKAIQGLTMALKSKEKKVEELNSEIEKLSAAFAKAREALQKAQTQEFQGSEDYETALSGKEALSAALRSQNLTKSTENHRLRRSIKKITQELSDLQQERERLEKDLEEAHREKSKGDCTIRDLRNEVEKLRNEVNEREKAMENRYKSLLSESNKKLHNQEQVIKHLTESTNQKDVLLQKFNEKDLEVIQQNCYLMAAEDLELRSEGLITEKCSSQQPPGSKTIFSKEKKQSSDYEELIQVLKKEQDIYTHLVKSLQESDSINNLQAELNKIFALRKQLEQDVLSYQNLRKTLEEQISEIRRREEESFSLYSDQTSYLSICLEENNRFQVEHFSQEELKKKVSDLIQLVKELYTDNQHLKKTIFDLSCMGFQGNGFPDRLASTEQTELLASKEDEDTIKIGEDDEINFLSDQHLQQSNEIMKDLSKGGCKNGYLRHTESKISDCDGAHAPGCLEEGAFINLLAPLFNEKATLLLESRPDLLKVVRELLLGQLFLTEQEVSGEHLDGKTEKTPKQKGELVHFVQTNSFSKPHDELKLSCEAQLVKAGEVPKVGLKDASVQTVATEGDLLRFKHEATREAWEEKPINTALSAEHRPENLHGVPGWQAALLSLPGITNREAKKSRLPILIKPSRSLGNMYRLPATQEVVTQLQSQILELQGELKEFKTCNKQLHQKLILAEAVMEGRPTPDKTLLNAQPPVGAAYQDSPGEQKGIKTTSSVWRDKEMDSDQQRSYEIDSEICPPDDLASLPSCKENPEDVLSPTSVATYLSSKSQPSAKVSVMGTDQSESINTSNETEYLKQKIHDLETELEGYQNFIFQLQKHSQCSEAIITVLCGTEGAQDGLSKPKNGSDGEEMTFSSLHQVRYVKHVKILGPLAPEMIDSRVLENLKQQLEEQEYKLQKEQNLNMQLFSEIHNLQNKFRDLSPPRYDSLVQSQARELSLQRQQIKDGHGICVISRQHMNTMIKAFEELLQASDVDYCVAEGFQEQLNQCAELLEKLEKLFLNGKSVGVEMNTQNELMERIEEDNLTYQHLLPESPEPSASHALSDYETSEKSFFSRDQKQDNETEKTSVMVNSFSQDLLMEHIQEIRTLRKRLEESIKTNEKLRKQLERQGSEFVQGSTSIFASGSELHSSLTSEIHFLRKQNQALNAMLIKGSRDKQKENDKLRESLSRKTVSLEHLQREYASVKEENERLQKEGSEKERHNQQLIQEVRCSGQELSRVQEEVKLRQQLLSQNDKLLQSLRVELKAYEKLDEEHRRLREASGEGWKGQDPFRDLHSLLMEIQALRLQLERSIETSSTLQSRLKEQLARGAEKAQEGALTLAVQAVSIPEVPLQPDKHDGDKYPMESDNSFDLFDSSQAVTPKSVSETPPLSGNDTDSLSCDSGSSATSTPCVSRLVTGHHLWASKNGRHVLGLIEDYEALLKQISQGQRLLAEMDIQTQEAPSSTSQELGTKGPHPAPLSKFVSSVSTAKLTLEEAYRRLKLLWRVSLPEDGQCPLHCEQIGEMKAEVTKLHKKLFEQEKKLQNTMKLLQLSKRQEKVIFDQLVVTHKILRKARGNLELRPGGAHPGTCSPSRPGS
Chain of UniProt Q9Y2V2 (Q9Y2V2 whole entry, looked up): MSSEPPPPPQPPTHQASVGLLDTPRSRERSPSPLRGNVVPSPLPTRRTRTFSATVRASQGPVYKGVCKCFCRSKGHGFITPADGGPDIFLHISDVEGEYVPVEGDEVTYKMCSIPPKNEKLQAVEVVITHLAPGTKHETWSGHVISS
Chain of UniProt O43303 (O43303 whole entry, looked up): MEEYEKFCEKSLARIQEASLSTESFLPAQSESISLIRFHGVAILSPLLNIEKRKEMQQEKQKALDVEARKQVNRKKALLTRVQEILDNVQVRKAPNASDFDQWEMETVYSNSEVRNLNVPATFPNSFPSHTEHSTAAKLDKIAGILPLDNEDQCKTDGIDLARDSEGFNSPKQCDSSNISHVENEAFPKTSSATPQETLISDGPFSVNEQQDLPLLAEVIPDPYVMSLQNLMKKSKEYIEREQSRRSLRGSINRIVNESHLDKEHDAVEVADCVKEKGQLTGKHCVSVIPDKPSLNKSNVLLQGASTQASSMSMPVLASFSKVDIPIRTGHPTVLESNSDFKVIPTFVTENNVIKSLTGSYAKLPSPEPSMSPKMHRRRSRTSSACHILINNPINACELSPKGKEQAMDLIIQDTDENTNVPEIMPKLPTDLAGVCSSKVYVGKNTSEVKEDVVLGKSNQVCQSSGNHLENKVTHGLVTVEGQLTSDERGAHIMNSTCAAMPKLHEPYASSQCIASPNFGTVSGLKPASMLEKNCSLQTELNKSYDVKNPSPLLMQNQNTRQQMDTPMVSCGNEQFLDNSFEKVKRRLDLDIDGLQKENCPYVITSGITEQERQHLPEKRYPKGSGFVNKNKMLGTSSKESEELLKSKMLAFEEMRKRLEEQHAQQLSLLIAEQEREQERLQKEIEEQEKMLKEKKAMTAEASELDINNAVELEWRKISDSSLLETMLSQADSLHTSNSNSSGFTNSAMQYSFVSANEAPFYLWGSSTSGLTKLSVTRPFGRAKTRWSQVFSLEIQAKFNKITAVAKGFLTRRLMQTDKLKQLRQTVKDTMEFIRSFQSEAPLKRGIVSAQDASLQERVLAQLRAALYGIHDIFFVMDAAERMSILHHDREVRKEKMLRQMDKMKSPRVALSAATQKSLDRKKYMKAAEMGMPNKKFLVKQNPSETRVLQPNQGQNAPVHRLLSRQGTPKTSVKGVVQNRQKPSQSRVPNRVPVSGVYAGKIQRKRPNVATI
Chain of UniProt P01024 (P01024 whole entry, looked up): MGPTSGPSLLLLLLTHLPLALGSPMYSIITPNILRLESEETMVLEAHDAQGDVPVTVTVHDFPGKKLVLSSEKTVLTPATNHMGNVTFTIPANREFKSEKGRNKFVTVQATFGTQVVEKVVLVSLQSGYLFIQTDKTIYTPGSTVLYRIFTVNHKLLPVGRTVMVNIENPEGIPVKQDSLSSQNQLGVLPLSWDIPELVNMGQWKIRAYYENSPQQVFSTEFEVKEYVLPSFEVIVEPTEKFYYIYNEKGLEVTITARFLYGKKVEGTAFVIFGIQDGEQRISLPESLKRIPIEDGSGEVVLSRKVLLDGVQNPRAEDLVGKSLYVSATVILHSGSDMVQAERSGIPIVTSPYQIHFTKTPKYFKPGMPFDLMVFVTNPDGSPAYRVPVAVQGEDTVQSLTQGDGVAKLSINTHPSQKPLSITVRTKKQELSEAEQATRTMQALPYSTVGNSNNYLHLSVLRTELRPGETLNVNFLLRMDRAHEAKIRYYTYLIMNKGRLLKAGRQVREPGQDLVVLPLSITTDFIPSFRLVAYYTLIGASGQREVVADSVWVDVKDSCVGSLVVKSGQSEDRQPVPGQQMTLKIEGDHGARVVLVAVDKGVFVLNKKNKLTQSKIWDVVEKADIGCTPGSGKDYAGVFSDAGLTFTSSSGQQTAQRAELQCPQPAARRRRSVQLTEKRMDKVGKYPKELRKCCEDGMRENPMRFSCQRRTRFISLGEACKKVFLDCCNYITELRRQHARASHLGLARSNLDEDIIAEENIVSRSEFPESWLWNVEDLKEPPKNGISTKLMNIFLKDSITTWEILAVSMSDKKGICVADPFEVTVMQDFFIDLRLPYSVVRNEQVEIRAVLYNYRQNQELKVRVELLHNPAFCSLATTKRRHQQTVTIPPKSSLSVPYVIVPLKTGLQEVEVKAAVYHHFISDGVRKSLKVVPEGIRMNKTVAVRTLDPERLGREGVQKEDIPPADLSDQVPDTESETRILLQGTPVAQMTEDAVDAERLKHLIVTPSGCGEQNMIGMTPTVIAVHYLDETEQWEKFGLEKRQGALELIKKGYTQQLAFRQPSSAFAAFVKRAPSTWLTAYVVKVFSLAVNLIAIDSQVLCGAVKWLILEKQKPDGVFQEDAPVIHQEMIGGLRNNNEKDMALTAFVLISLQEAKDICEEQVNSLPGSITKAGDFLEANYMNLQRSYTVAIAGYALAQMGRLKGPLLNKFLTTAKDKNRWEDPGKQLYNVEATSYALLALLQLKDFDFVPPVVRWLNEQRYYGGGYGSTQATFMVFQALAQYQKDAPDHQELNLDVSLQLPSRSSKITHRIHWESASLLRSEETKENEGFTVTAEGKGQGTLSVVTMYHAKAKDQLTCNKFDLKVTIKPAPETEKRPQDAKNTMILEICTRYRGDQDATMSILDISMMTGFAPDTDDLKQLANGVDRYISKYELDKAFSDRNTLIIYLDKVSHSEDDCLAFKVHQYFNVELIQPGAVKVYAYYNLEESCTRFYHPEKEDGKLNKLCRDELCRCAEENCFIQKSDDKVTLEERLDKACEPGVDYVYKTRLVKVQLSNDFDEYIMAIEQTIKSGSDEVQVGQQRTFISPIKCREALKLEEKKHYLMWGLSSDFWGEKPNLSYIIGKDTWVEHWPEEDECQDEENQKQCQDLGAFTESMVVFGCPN
Chain of UniProt Q9Y2V0 (Q9Y2V0 whole entry, looked up): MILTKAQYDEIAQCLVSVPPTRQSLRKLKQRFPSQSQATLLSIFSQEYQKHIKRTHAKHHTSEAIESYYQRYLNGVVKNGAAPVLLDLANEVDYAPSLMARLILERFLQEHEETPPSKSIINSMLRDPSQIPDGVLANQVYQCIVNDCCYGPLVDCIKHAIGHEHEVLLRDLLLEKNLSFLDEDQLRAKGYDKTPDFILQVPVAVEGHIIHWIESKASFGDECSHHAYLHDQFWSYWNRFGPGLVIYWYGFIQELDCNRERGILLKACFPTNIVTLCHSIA

Row | Target | log2 fold change (erlotinib) | log2 fold change [1] | log2 fold change [2] | log2 fold change [3] | log2 fold change [4] | log2 fold change [5] | log2 fold change [6] | log2 fold change [7] | log2 fold change [8] | log2 fold change (IRAK-1-4 Inhibitor I)
1 | BCAR1 isoform 6 (UniProt P56945) | 0.005 | -0.043 | 0.052 | 0.048 | -0.019 | 0.019 | -0.063 | 0.041 | 0.021 | -0.017
2 | CELF2 isoform 3 (UniProt O95319) | -0.111 | -0.041 | -0.041 | -0.004 | -0.024 | 0.007 | -0.012 | -0.053 | 0.041 | -0.029
3 | CDK5RAP2 (UniProt Q96SN8) | 0.037 | 0.159 | -0.021 | -0.008 | -0.09 | -0.011 | -0.025 | -0.016 | 0.001 | -0.026
4 | BPHL (UniProt Q86WA6) | -0.054 | -0.445 (active) | 0.033 | 0.089 | -0.135 | -0.071 | 0.118 | -0.063 | 0.082 | -0.033
5 | BAG4 (UniProt O95429) | -0.036 | 0.046 | 0.075 | -0.017 | 0.004 | -0.038 | 0.021 | 0.047 | 0.017 | 0
6 | C3 (UniProt P01024) | 0.016 | -0.031 | 0 | 0.004 | -0.036 | 0.151 | -0.061 | -0.042 | 0.01 | -0.014
7 | CCP110 (UniProt O43303) | 0.081 | -0.436 (active) | 0.046 | -0.022 | 0.03 | -0.088 | -0.047 | -0.051 | 0.051 | 0.075
8 | CCDC85B (UniProt Q15834) | -0.126 | 0.22 | -0.066 | -0.022 | -0.001 | -0.058 | 0.015 | -0.361 | -0.203 | 0.011
9 | CDC123 (UniProt O75794) | 0.013 | -0.02 | -0.011 | -0.006 | -0.06 | -0.006 | 0.013 | 0 | -0.004 | -0.025
10 | CARHSP1 (UniProt Q9Y2V2) | 0.011 | 0.022 | -0.033 | -0.06 | 0.006 | -0.026 | 0.027 | 0.01 | 0.011 | 0.024
11 | CCAR2 (UniProt Q8N163) | -0.004 | -0.006 | -0.003 | -0.01 | 0.01 | 0.005 | 0.001 | 0 | 0.001 | -0.009
12 | ATXN2 (UniProt F8WB05) | 0.073 | -0.082 | 0.09 | -0.191 | -0.063 | -0.011 | -0.083 | -0.036 | 0.055 | -0.157
13 | C15orf41 (UniProt Q9Y2V0) | 0.008 | 0.073 | 0.032 | 0.112 | -0.097 | 0.014 | -0.04 | -0.028 | -0.076 | -0.012
14 | CBFA2T3 (UniProt O75081) | -0.012 | -0.01 | -0.002 | -0.006 | 0.016 | 0.004 | -0.01 | -0.043 | -0.093 | -0.027
15 | CDAN1 (UniProt Q8IWY9) | 0.006 | -0.01 | 0.048 | -0.025 | -0.012 | -0.04 | -0.063 | -0.001 | 0 | 0.003

— the supplement of paper PMC10849652
